# Measured values as given in PubChem BioAssay (NCI).
# This is part of a sample that, as a whole, favours compounds with a hit. Of some 83,000 tested, about 20% had one in any assay.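 Note: values are percent growth. 100 is the growth of untreated cells, values between 100 and 0 indicate rising inhibition; between -100 and 0 indicates cell death.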 Values without a mark were called inactive. Calls of active or inactive are those of the source. How the source made its calls: active means growth percent below 10; inactive means the rest.
# Tests used:
# Test in all cases: NCI-60 one-dose screen, 48 h (100 = growth as untreated, 0 = no growth, -100 = all killed)
# [1] = tested on: RPMI-8226 leukemia; details: 10 µM unless noted
# [2] = tested on: OVCAR-8 ovarian; details: 10 µM unless noted
# [3] = tested on: OVCAR-5 ovarian; details: 10 µM unless noted
# [4] = tested on: OVCAR-4 ovarian; details: 10 µM unless noted
# [5] = tested on: IGROV1 ovarian; details: 10 µM unless noted
# [6] = tested on: OVCAR-3 ovarian; details: 10 µM unless noted
# [7] = tested on: HS 578T breast; details: 10 µM unless noted
# [8] = tested on: NCI/ADR-RES ovarian; details: 10 µM unless noted
# [9] = tested on: T-47D breast; details: 10 µM unless noted
# [10] = tested on: BT-549 breast; details: 10 µM unless noted
# [11] = tested on: MDA-MB-435 melanoma; details: 10 µM unless noted
# [12] = tested on: SW-620 colon; details: 10 µM unless noted
# [13] = tested on: MCF7 breast; details: 10 µM
# [14] = tested on: HCT-116 colon; details: 10 µM unless noted
# [15] = tested on: HCC-2998 colon; details: 10 µM unless noted
# [16] = tested on: KM12 colon; details: 10 µM unless noted
Compound,growth [1],growth [2],growth [3],growth [4],growth [5],growth [6],growth [7],growth [8],growth [9],growth [10],growth [11],growth [12],growth [13],growth [14],growth [15],growth [16]
Cc1cc2c(c(C)c1Cl)C(=O)/C(=C/c1cccc([N+](=O)[O-])c1)O2,108%,94.4%,100%,86.5%,96.6%,107%,95.8%,101%,98.4%,106%,99.5%,104%,66%,103%,102%,103%
NC(CCc1nc2ccccc2c(=O)[nH]1)C(=O)O (stereo not given),101%,104%,105%,103%,99.1%,119%,102%,110%,108%,97%,100%,102%,105%,105%,107%,112%
O=Cc1c(OCc2cnnn2CC(=O)Nc2ccc(Br)cc2)ccc2ccccc12,104%,96.1%,95%,97%,85.9%,97.2%,85.1%,90.5%,78.7%,80.8%,102%,91.3%,84.1%,101%,94.3%,88.7%
OCCNc1nc(Nc2ccc(C3=NN(c4cc(Cl)cc(Cl)c4)C(c4ccc(C(F)(F)F)cc4)C3)cc2)nc(N2CCOCC2)n1 (stereo not given),71.7%,68.1%,95.3%,64%,93%,86.1%,62.8%,68.3%,64.1%,99.3%,66.5%,94%,30.1%,66.8%,76.3%,68.6%
COc1ccc(C2=C(c3cccc(OC)c3)C(=O)c3ccc(C)nc3C2=O)cc1,47.2%,42.3%,104%,-95.8% (active),43%,7.59% (active),52.5%,17.1%,-41.4% (active),57.5%,32.2%,23.6%,23.7%,11.2%,84.6%,28.6%
COc1cc(CNC(=O)Cc2ccccc2)ccc1OCc1cn(-c2ccc(F)cc2)nn1,89.8%,95.5%,108%,78.2%,106%,107%,99.1%,94.7%,94.7%,99.8%,98.4%,109%,91.8%,102%,106%,108%
O=C1Nc2ccccc2/C1=C/c1ccc[nH]1,97.6%,92.8%,78.7%,29.8%,49.7%,81.7%,86.6%,99.9%,-24.3% (active),57.8%,101%,89.3%,12.8%,96%,54.7%,10.4%
Cn1c(/C=C(\C#N)c2ccccc2)nc2c(N3CCOCC3)nc(Cl)nc21,-24.3% (active),8.78% (active),-50.1% (active),-58.4% (active),-61.7% (active),-91.8% (active),-20% (active),3.17% (active),-37.8% (active),-77.2% (active),-84.7% (active),-74.2% (active),-57.7% (active),-78.1% (active),-17.2% (active),-53% (active)
COC(=O)[C@H](NC(=O)C1(C)CCC[C@]2(C)[C@H]3C[C@H]4C(C(C)C)=C[C@]3(CC[C@@H]12)[C@@H]1C(=O)CCC(=O)[C@@H]14)C(C)C (stereo not given in full),103%,101%,98.7%,94.5%,91.9%,109%,92.9%,96.1%,94.2%,106%,104%,106%,98.2%,106%,104%,105%
CCN1C(=O)N(c2ccccc2)C2NN=c3s/c(=C4\C(=O)N(C(C)C)c5ccccc54)c(=O)n3C21 (stereo not given),32%,31.6%,45.3%,45.8%,28.5%,1.06% (active),24.6%,15.7%,53.8%,12.7%,-21.2% (active),35.2%,20.6%,4.19% (active),33.4%,14.5%
